# Data: the supplement of paper PMC10849652
# Of roughly 8,800 targets only a part is listed; those with a hit were picked by preference. About 0.5% of all pairs of compound and target were hits. A number with no mark means an inactive call.
# How the values were obtained:
# Test in all cases: log2 fold change, soluble protein after heating vs DMSO (PISA); higher = thermal stabilisation; K562 lysate, 10 uM; active = over 0.2 and 3.5 SD of the protein, either way, in both replicates (recomputed)
# nilotinib = compound: Cc1cn(-c2cc(NC(=O)c3ccc(C)c(Nc4nccc(-c5cccnc5)n4)c3)cc(C(F)(F)F)c2)cn1 [nilotinib]
# In short: (§1)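 Dounce homogenisation of K562 pellets in PBS pH 7.4 with 1 mM MgCl2 produced a crude extract, used at 1 mg/mL protein. Exposure to 10 μM compound lasted 30 min, and aliquots were then heated for 3 min across 48°C-58°C, pooled and brought to 0.5% NP-40 at 4°C. The supernatant after 21,000xg for 90 min was quantified by TMTpro 16plex LC-MS/MS with channel sums equalised. Duplicate values are given as log-two fold change in thermal stability relative to solvent controls.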
# [1] = compound: Cc1nc(Nc2n[nH]c3c2CN(C(=O)N[C@H](CN(C)C)c2ccccc2)C3(C)C)c2sccc2n1
# In short: as §1
# dasatinib = compound: Cc1nc(Nc2ncc(C(=O)Nc3c(C)cccc3Cl)s2)cc(N2CCN(CCO)CC2)n1 [dasatinib]
# In short: as §1
# [2] = compound: Cc1ncc(-c2ccnc(Nc3ccc(S(C)(=O)=O)cc3)n2)n1C(C)C
# In short: as §1
# [3] = compound: Cn1cc(-c2ccc3c(c2)CCN3C(=O)Cc2cccc(C(F)(F)F)c2)c2c(N)ncnc21
# In short: as §1
# quisinostat = compound: Cn1cc(CNCC2CCN(c3ncc(C(=O)NO)cn3)CC2)c2ccccc21 [quisinostat]
# In short: as §1
# tipifarnib = compound: Cn1cncc1[C@@](N)(c1ccc(Cl)cc1)c1ccc2c(c1)c(-c1cccc(Cl)c1)cc(=O)n2C [tipifarnib]
# In short: as §1
# [4] = compound: NC(=O)Nc1cc(-c2cccc(F)c2)sc1C(=O)N[C@H]1CCCNC1
# In short: as §1
# [5] = compound: NC(=O)c1cnc(N[C@@H]2CCCC[C@@H]2N)nc1Nc1cccc(-n2nccn2)c1
# In short: as §1
# [6] = compound: NC1(c2ccc(-c3nc4ccn5c(=O)[nH]nc5c4cc3-c3ccccc3)cc2)CCC1
# In short: as §1
# [7] = compound: NCC(=O)Nc1ccc(-n2nc(C(F)(F)F)cc2-c2ccc3c(ccc4ccccc43)c2)cc1
# In short: as §1
# vorinostat = compound: O=C(CCCCCCC(=O)Nc1ccccc1)NO [vorinostat]
# In short: as §1
# silmitasertib = compound: O=C(O)c1ccc2c(c1)nc(Nc1cccc(Cl)c1)c1ccncc12 [silmitasertib]
# In short: as §1
# [8] = compound: O=C1NC(=O)C(c2cnc3ccccn23)=C1c1cn2c3c(cc(F)cc13)CN(C(=O)N1CCCCC1)CC2
# In short: as §1
# entospletinib = compound: c1cn2cc(-c3ccc4cn[nH]c4c3)nc(Nc3ccc(N4CCOCC4)cc3)c2n1 [entospletinib]
# In short: as §1
# Chain of UniProt P01116 (P01116 whole entry, looked up): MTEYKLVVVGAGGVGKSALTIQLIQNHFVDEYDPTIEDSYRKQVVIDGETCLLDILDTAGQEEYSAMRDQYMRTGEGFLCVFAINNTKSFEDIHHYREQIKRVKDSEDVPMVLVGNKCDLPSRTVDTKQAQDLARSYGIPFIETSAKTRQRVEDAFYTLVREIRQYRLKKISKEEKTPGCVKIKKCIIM
# Chain of UniProt Q09328 (Q09328 whole entry, looked up): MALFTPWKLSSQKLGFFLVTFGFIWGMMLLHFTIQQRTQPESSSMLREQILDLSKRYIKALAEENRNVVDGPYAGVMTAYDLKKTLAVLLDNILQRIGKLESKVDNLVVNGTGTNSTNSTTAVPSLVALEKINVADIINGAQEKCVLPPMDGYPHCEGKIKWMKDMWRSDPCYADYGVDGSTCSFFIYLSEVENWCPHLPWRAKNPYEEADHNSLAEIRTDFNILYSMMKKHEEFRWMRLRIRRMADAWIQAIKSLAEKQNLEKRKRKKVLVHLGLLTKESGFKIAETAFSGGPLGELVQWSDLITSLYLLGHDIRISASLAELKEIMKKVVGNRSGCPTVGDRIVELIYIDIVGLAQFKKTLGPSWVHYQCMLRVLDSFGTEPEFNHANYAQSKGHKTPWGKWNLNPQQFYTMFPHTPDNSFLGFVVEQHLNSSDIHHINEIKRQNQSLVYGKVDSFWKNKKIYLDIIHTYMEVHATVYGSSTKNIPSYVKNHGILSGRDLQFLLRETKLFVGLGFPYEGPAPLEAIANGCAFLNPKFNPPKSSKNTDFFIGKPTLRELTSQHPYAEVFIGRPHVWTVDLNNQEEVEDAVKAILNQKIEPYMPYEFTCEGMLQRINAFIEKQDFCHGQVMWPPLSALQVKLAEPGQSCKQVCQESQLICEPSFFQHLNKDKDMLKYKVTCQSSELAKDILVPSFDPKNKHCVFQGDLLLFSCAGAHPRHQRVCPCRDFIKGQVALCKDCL
# Chain of UniProt O14733 (O14733 whole entry, looked up): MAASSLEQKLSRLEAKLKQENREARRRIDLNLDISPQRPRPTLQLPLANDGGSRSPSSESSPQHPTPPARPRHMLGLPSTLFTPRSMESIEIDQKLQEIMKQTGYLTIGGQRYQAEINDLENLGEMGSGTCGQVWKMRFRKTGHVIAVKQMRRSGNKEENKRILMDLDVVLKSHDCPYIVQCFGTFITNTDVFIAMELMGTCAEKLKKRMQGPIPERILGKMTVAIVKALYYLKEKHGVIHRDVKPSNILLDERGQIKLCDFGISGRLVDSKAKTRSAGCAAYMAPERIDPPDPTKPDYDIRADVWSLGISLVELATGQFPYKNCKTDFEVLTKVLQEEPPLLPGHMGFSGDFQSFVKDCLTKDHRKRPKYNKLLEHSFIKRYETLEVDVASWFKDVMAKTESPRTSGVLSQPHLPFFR
# Chain of UniProt Q9H6V9 (Q9H6V9 whole entry, looked up): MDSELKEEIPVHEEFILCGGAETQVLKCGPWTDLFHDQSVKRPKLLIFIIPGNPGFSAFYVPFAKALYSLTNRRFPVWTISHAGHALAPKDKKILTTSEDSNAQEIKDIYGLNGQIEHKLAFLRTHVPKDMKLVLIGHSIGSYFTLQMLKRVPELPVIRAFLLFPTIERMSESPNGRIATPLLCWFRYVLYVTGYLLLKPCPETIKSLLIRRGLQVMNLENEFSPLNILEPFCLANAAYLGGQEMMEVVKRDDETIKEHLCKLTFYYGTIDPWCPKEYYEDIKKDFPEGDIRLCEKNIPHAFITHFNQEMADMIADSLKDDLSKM
# Chain of UniProt Q9Y250 (Q9Y250 whole entry, looked up): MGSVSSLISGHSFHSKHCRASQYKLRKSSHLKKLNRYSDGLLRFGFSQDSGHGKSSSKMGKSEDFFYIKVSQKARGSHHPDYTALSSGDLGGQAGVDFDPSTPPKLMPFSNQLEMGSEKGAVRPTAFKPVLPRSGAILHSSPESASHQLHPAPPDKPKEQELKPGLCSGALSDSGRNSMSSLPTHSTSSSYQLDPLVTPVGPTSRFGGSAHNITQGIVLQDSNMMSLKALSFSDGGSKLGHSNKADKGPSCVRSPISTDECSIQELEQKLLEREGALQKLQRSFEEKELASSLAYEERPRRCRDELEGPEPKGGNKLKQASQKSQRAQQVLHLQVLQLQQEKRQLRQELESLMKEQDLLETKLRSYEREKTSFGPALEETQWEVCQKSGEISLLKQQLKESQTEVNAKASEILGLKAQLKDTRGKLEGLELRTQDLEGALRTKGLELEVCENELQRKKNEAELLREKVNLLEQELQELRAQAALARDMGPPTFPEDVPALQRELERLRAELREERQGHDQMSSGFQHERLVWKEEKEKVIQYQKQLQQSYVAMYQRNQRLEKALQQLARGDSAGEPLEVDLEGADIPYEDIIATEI
# Chain of UniProt Q9HAP2 (Q9HAP2 whole entry, looked up): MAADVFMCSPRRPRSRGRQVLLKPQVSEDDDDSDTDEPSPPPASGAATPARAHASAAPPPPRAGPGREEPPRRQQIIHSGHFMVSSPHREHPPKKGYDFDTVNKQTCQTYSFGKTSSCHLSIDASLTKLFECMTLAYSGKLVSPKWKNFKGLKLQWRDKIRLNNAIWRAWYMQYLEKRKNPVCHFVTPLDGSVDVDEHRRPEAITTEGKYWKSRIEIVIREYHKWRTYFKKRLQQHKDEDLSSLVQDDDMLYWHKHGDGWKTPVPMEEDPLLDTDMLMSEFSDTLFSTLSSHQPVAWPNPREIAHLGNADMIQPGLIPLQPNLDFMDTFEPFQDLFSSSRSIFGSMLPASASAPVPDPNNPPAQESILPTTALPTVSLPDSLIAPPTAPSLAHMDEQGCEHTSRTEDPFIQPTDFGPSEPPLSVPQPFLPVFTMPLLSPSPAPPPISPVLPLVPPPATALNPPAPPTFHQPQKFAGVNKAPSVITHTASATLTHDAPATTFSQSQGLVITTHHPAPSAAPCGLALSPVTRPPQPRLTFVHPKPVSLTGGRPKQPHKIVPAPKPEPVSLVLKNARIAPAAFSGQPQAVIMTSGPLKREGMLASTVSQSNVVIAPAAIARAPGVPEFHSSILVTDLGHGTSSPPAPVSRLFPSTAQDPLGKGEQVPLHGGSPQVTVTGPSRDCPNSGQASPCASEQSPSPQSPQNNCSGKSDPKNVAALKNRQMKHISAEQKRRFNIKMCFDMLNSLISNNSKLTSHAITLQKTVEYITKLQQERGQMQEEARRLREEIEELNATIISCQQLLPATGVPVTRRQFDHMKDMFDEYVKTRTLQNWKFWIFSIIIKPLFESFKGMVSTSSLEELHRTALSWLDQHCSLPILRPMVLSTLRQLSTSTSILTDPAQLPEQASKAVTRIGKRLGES
# Chain of UniProt Q16659 (Q16659 whole entry, looked up): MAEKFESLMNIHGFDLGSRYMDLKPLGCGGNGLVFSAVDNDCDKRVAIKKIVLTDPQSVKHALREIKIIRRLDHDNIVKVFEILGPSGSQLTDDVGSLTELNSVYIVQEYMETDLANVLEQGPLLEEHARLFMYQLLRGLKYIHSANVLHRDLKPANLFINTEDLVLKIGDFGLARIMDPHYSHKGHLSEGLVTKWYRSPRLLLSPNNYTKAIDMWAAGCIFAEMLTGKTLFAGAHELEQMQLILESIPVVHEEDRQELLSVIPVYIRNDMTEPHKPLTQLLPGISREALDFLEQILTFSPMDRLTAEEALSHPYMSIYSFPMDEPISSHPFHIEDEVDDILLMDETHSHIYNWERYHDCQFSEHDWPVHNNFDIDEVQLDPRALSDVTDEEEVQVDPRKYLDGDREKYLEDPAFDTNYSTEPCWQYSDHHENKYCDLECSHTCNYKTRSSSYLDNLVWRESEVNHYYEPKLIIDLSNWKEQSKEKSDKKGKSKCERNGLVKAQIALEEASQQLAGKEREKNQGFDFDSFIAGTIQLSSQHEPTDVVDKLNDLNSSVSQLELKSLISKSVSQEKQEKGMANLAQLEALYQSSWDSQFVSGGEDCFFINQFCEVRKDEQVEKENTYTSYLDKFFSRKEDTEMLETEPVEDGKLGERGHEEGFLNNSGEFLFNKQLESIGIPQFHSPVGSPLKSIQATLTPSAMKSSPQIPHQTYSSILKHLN
# Chain of UniProt Q16644 (Q16644 whole entry, looked up): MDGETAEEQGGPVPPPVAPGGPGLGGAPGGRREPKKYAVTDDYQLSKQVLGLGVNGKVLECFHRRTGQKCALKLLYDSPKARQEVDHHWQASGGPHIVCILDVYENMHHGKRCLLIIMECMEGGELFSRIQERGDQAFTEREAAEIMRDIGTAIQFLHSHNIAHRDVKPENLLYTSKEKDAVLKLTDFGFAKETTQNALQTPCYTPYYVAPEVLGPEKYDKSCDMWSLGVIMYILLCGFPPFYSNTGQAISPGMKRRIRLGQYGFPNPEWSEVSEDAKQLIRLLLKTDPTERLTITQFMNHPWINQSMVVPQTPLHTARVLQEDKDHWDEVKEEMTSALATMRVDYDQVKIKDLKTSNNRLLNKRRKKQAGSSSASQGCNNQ
# Chain of UniProt Q9BTE3 (Q9BTE3 whole entry, looked up): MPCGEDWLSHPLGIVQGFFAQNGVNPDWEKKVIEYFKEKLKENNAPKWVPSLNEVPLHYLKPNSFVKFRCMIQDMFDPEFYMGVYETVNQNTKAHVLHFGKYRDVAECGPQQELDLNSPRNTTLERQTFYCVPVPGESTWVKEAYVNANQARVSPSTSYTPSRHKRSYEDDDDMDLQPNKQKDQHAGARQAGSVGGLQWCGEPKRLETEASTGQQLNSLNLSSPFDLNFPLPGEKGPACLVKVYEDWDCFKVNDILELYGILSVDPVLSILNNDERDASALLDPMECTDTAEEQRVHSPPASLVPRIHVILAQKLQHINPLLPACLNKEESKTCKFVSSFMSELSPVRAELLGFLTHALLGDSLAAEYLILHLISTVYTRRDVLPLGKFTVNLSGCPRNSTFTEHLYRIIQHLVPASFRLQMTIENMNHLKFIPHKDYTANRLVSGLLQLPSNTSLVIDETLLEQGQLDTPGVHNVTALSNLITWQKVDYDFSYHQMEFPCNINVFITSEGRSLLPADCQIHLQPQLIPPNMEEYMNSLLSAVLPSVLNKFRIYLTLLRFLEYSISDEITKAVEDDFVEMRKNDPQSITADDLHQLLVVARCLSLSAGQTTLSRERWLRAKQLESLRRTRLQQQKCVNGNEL
Target,log2 fold change (nilotinib),log2 fold change [1],log2 fold change (dasatinib),log2 fold change [2],log2 fold change [3],log2 fold change (quisinostat),log2 fold change (tipifarnib),log2 fold change [4],log2 fold change [5],log2 fold change [6],log2 fold change [7],log2 fold change (vorinostat),log2 fold change (silmitasertib),log2 fold change [8],log2 fold change (entospletinib)
MAP2K5 (UniProt Q13163),0.019,-0.086,-0.229,-0.143,0.079,-0.152,-0.015,0.925 (active),0.035,-0.048,-0.111,-0.293,-0.123,0.023,0.065
MAPK14 (UniProt Q16539),0.563,0.038,0.984 (active),0.069,-0.029,-0.025,-0.137,-0.012,-0.005,-0.042,-0.007,-0.294,0.279,0.015,-0.005
MPDZ (UniProt O75970),-0.097,0.245,-0.082,-0.059,-0.049,-0.084,0.328,-0.057,-0.041,0.112,0.058,-0.59 (active),0.066,0.177,-0.111
LDAH isoform 2 (UniProt Q9H6V9),-0.062,0.023,-0.071,-0.003,0.017,-0.022,-0.077,0.037,-0.009,0.307 (active),-0.017,-0.13,0.064,0.033,-0.029
MGAT5 (UniProt Q09328),0.035,0.01,-0.005,0.012,0.002,0.051,-0.02,-0.019,0.022,-0.003,0.054,0.139,-0.014,0.013,0.063
KIF2A isoform 4 (UniProt O00139),0.021,-0.015,-0.022,-0.02,0.042,-0.005,0.015,0.021,0.017,0.006,-0.018,-0.518 (active),0.044,-0.015,-0.006
MAP7D3 (UniProt Q8IWC1),-0.012,-0.01,0.03,-0.037,0.029,-0.101,0.014,0.003,-0.016,0.005,0.098,0.037,0.059,-0.046,-0.013
MAPK6 (UniProt Q16659),-0.065,0.085,0.032,0.05,0.039,-0.003,-0.081,0.055,0.017,-0.028,-0.04,-0.033,0.033,0.035,0.024
MLXIP (UniProt Q9HAP2),0.09,0.003,-0.068,0.003,0.02,-0.04,0,0.082,-0.01,-0.028,0.037,-0.314 (active),0.026,0.079,0.03
KRAS (UniProt P01116),0.034,-0.014,0.049,0.018,-0.015,0.042,0.129,-0.001,0.005,-0.032,0.033,0.129,0.022,-0.072,-0.021
MAPKAPK5 (UniProt Q8IW41),-0.003,0.056,0.011,0.064,0.024,-0.222,-0.065,0.519 (active),-0.006,-0.006,-0.012,0.07,0.002,0.052,0.028
MARCHF6 (UniProt O60337),0.164,-0.024,-0.136,0.04,-0.169,-0.085,-0.179,-0.025,-0.023,-0.008,0,0.057,-0.037,-0.06,-0.028
MARK2 (UniProt E9PC69),0.019,0.034,-0.03,0.012,-0.047,0.031,-0.019,-0.065,0.002,-0.183,0.026,-0.167,0.486 (active),0.006,0.153
MAP2K7 isoform 4 (UniProt O14733),0.017,-0.101,-0.093,0,0.22,0.001,-0.024,0.033,0.001,0.002,0.009,-1.09 (active),0.167,-0.051,-0.047
LARS2 (UniProt Q15031),-0.002,0.048,-0.075,-0.008,0.065,0.028,-0.085,0.089,0.044,-0.036,-0.062,-0.229,0.054,-0.083,0.036
LZTS1 (UniProt Q9Y250),-0.13,0.023,0.056,0.167,-0.266,-1.06 (active),0.087,0.186,-0.02,-0.297,0.04,0.101,-0.143,0.121,0.07
MPP1 (UniProt Q00013),-0.017,-0.014,-0.011,0.011,0.007,0.017,0,0.024,0.017,0,0.012,-0.297 (active),0.02,0.024,0.007
MAPKAPK3 (UniProt Q16644),-0.024,0.077,0.023,-0.058,0.016,0.01,0.017,0.021,0.013,0.009,-0.063,-0.43 (active),-0.001,0.162,-0.049
MCMBP (UniProt Q9BTE3),-0.01,-0.008,-0.031,-0.028,0.008,-0.039,0.024,0.039,0.014,-0.033,-0.01,-0.415 (active),0.028,-0.013,-0.007
LAS1L (UniProt Q9Y4W2),-0.019,0.008,0.025,0.029,-0.019,-0.083,-0.013,0.033,0.044,-0.024,-0.008,-0.397 (active),0.01,-0.018,-0.075
MRPL46 (UniProt Q9H2W6),-0.036,0.039,0.016,0.064,0.03,-0.034,0.05,0.03,-0.023,0.035,0.021,-0.21,0.155,0.036,-0.049
